Measured values as given in the supplement of paper PMC8975748.
Where a name gives a salt, the structure may show the parent alone. ± gives the standard deviation of the averaged measurements.

Experiments:
[1] = tested on: Saccharomyces cerevisiae BY4741 SeMeCo community; assay: mean cell size (pixel area) (pixels); higher = larger cells; details: 10 µM; 24 h; SM minimal medium
Procedure, shortened: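 A fluorescent Saccharomyces cerevisiae BY4741 community carrying four plasmids was used, with each plasmid complementing one auxotrophy and bearing a fluorescent marker. An overnight preculture at OD600 = 1.0 was diluted to OD600 = 0.3, and 70 µl went into 384-well plates acoustically predosed with drug (final 10 µM) in SM medium for 24 h. After paraformaldehyde fixation, cells were imaged by automated confocal microscopy and analysed in Harmony, giving the mean cell pixel area per well. Each value is the average of 3 replicates. Same SeMeCo high-content imaging drug screen: Selleck FDA-approved drugs at 10 µM, 24 h in SM medium, 384-well plates, 3 replicates.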

[2] = tested on: Saccharomyces cerevisiae BY4741 SeMeCo community; assay: z-score of subpopulation abundance vs DMSO median, subpopulation auxotrophic for M; higher = larger share of this subpopulation than in DMSO controls; details: 10 µM; 24 h; SM minimal medium; subpopulation (auxotrophy): M
Procedure, shortened: (§1)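 Scoring was based on each subpopulation's abundance, expressed as a z-score against the vehicle-well median. A Saccharomyces cerevisiae BY4741 community with four plasmids, each restoring one auxotrophy and encoding a distinct fluorescent protein, was pre-grown overnight to OD600 1.0, diluted to 0.3, and added at 70 µl to 384-well plates acoustically predosed with library drugs (10 µM final). It then grew 24 h in minimal SM medium before paraformaldehyde fixation and automated confocal microscopy, with single-auxotroph fluorescent strains setting thresholds and autofluorescence correction.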

[3] = tested on: Saccharomyces cerevisiae BY4741 SeMeCo community; assay: z-score of subpopulation abundance vs DMSO median, subpopulation auxotrophic for L; higher = larger share of this subpopulation than in DMSO controls; details: 10 µM; 24 h; SM minimal medium; subpopulation (auxotrophy): L
Procedure, shortened: as §1

[4] = tested on: Saccharomyces cerevisiae BY4741 SeMeCo community; assay: z-score of subpopulation abundance vs DMSO median, subpopulation auxotrophic for H; higher = larger share of this subpopulation than in DMSO controls; details: 10 µM; 24 h; SM minimal medium; subpopulation (auxotrophy): H
Procedure, shortened: as §1

[5] = tested on: Saccharomyces cerevisiae BY4741 SeMeCo community; assay: z-score of subpopulation abundance vs DMSO median, subpopulation auxotrophic for LM; higher = larger share of this subpopulation than in DMSO controls; details: 10 µM; 24 h; SM minimal medium; subpopulation (auxotrophy): LM
Procedure, shortened: as §1

[6] = tested on: Saccharomyces cerevisiae BY4741 SeMeCo community; assay: z-score of subpopulation abundance vs DMSO median, subpopulation auxotrophic for HU; higher = larger share of this subpopulation than in DMSO controls; details: 10 µM; 24 h; SM minimal medium; subpopulation (auxotrophy): HU
Procedure, shortened: as §1

[7] = tested on: Saccharomyces cerevisiae BY4741 SeMeCo community; assay: z-score of subpopulation abundance vs DMSO median, subpopulation auxotrophic for HL; higher = larger share of this subpopulation than in DMSO controls; details: 10 µM; 24 h; SM minimal medium; subpopulation (auxotrophy): HL
Procedure, shortened: as §1

[8] = tested on: Saccharomyces cerevisiae BY4741 SeMeCo community; assay: z-score of subpopulation abundance vs DMSO median, subpopulation auxotrophic for HLU; higher = larger share of this subpopulation than in DMSO controls; details: 10 µM; 24 h; SM minimal medium; subpopulation (auxotrophy): HLU
Procedure, shortened: as §1

[9] = tested on: Saccharomyces cerevisiae BY4741 SeMeCo community; assay: z-score of subpopulation abundance vs DMSO median, subpopulation auxotrophic for HLM; higher = larger share of this subpopulation than in DMSO controls; details: 10 µM; 24 h; SM minimal medium; subpopulation (auxotrophy): HLM
Procedure, shortened: as §1

[10] = tested on: Saccharomyces cerevisiae BY4741 SeMeCo community; assay: z-score of subpopulation abundance vs DMSO median, subpopulation auxotrophic for HUM; higher = larger share of this subpopulation than in DMSO controls; details: 10 µM; 24 h; SM minimal medium; subpopulation (auxotrophy): HUM
Procedure, shortened: as §1

[11] = tested on: Saccharomyces cerevisiae BY4741 SeMeCo community; assay: z-score of subpopulation abundance vs DMSO median, subpopulation auxotrophic for LUM; higher = larger share of this subpopulation than in DMSO controls; details: 10 µM; 24 h; SM minimal medium; subpopulation (auxotrophy): LUM
Procedure, shortened: as §1

[12] = tested on: Saccharomyces cerevisiae BY4741 SeMeCo community; assay: z-score of subpopulation abundance vs DMSO median, subpopulation auxotrophic for HLUM; higher = larger share of this subpopulation than in DMSO controls; details: 10 µM; 24 h; SM minimal medium; subpopulation (auxotrophy): HLUM
Procedure, shortened: as §1

[13] = tested on: Saccharomyces cerevisiae BY4741 SeMeCo community; assay: z-score of subpopulation abundance vs DMSO median, subpopulation auxotrophic for U; higher = larger share of this subpopulation than in DMSO controls; details: 10 µM; 24 h; SM minimal medium; subpopulation (auxotrophy): U
Procedure, shortened: as §1

[14] = tested on: Saccharomyces cerevisiae BY4741 SeMeCo community; assay: z-score of subpopulation abundance vs DMSO median, subpopulation auxotrophic for HM; higher = larger share of this subpopulation than in DMSO controls; details: 10 µM; 24 h; SM minimal medium; subpopulation (auxotrophy): HM
Procedure, shortened: as §1

[15] = tested on: Saccharomyces cerevisiae BY4741 SeMeCo community; assay: z-score of prototroph abundance vs DMSO median; higher = larger share of this subpopulation than in DMSO controls; details: 10 µM; 24 h; SM minimal medium; subpopulation (auxotrophy): Prototroph
Procedure, shortened: as §1

[16] = tested on: Saccharomyces cerevisiae BY4741 SeMeCo community; assay: z-score of subpopulation abundance vs DMSO median, subpopulation auxotrophic for UM; higher = larger share of this subpopulation than in DMSO controls; details: 10 µM; 24 h; SM minimal medium; subpopulation (auxotrophy): UM
Procedure, shortened: as §1

| SMILES | mean cell size [1] | z-score of subpopulation abundance [2] | z-score of subpopulation abundance [3] | z-score of subpopulation abundance [4] | z-score of subpopulation abundance [5] | z-score of subpopulation abundance [6] | z-score of subpopulation abundance [7] | z-score of subpopulation abundance [8] | z-score of subpopulation abundance [9] | z-score of subpopulation abundance [10] | z-score of subpopulation abundance [11] | z-score of subpopulation abundance [12] | z-score of subpopulation abundance [13] | z-score of subpopulation abundance [14] | z-score of prototroph abundance [15] | z-score of subpopulation abundance [16] |
| --- | --- | --- | --- | --- | --- | --- | --- | --- | --- | --- | --- | --- | --- | --- | --- | --- |
| COc1ccc(CC2c3cc(OC)c(OC)cc3CC[N+]2(C)CCC(=O)OCCCCCOC(=O)CC[N+]2(C)CCc3cc(OC)c(OC)cc3C2Cc2ccc(OC)c(OC)c2)cc1OC (stereo not drawn) [Atracurium Besylate] | 12.4 ± 0.24 | -0.87 | 1.52 | 0.57 | 0.79 | 0.23 | 1.4 | 0.55 | 0.51 | 0.71 | 0.45 | -0.07 | – | – | – | – |
| CC/C(=C(/CC)c1ccc(O)cc1)c1ccc(O)cc1 [Diethylstilbestrol] | 12.85 ± 0.035 | 0.52 | -0.38 | 0.17 | -0.03 | -1.29 | -0.25 | -1.06 | -0.67 | -1.46 | -1.01 | -1.31 | -1.17 | -0.17 | – | – |
| CCCNC(C)C(=O)Nc1ccccc1C (stereo not drawn) [Prilocaine] | 12.51 ± 0.059 | -0.72 | 1 | 0.48 | -0.18 | – | -0.2 | 0.3 | 0.16 | – | 0.36 | 0.52 | – | 0.09 | -0.27 | -0.84 |
| Clc1ccc(COC(Cn2ccnc2)c2ccc(Cl)cc2Cl)cc1 (stereo not drawn) [Econazole nitrate] | 11.9 ± 0.2 | -2.24 | -3.48 | 15.7 | -1.64 | – | 5.56 | 6.46 | 10.7 | 6.6 | 1.67 | 9.87 | 3.05 | 2.52 | -8.44 | 10.3 |
| N#Cc1ccc2[nH]cc(CCCCN3CCN(c4ccc5oc(C(N)=O)cc5c4)CC3)c2c1 [Vilazodone] | 12.2 ± 0.28 | 0.28 | 0.06 | 0 | 0.35 | -0.93 | -0.17 | 0.77 | 0.08 | -0.53 | – | 0.53 | -0.66 | -0.16 | 0.6 | -0.2 |
| CCCc1nn(C)c2c(=O)[nH]c(-c3cc(S(=O)(=O)N4CCN(C)CC4)ccc3OCC)nc12 [Sildenafil Mesylate] | 12.2 ± 0.17 | -0.91 | 0.21 | -0.01 | -0.29 | 1.74 | -0.5 | 0.05 | -0.78 | 1.55 | – | 0.08 | 1.64 | -0.05 | -0.95 | 0.21 |
| Oc1c(Cl)cc(Cl)cc1Sc1cc(Cl)cc(Cl)c1O [Bithionol] | 12.4 ± 0.28 | -3.78 | -1.47 | – | – | 5.87 | 3.98 | 2.39 | 4.37 | 3.51 | 2.62 | 2.92 | 1.53 | -0.03 | -1.81 | -0.68 |
